From PubChem BioAssay (NCI)
This is part of a sample that, as a whole, favours compounds with a hit. Of some 79,000 tested, about 15% had one in any assay. A number with no mark means an inactive call. Calls of active or inactive are those of the source. No stated cut-off is given here; in the data, active means growth inhibition above about 70%; inactive means the rest.

How the values were obtained:
[1] = NCI Yeast Anticancer Drug Screen. Data for the rad50 strain (AID 155);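 further: 0% = growth of vehicle-only cultures of the same strain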; settings: S. cerevisiae rad50 strain growth inhibition, active compounds read high
Method in brief: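 Readout: growth inhibition relative to vehicle-treated cultures. Compound exposure was carried out in a genetically defined yeast strain deficient in DNA damage repair.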

[2] = NCI Yeast Anticancer Drug Screen. Data for the mec2-1 strain (AID 157); settings: S. cerevisiae mec2-1 strain, active compounds read high
Method in brief: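 Each compound was tested on mec2-1 yeast, a strain altered in DNA damage repair or cell cycle control. Growth inhibition is reported relative to vehicle.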

[3] = NCI Yeast Anticancer Drug Screen. Data for the sgs1 mgt1 strain (AID 161);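 further: 0% = growth of cultures given vehicle only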; settings: S. cerevisiae sgs1 mgt1 strain, active compounds read high
Method in brief: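 Read-out: growth inhibition vs vehicle controls. Cells: mutant yeast strain deficient in DNA damage repair.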

[4] = NCI Yeast Anticancer Drug Screen. Data for the cln2 rad14 strain (AID 165);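 further: 0% = growth equal to vehicle treated cultures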; settings: S. cerevisiae cln2 rad14 strain, active compounds read high
Method in brief: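 Test compounds were added to cln2 rad14 yeast cultures; inhibition of growth was then determined by comparison with vehicle treatment.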

[5] = NCI Yeast Anticancer Drug Screen. Data for the bub3 strain (AID 167); settings: S. cerevisiae bub3 mutant strain, active compounds read high
Method in brief: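 Readout: yeast growth inhibition, expressed relative to vehicle-only wells. The test organism is a mutant strain from a panel with lesions in DNA repair or checkpoint genes.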

[6] = NCI Yeast Anticancer Drug Screen. Data for the mlh1 rad18 strain (AID 175); settings: S. cerevisiae mlh1 rad18 strain growth inhibition, active compounds read high
Method in brief: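 Inhibition values reflect reduced growth of mutant yeast versus vehicle-treated controls following compound exposure; the mutations affect DNA damage repair.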

[7] = at 5.0 µM (retest, dose inferred, filed as 0.5)
[8] = at 50.0 µM (retest, dose inferred, filed as 5.0)

Row | Structure (SMILES) | growth inhibition [1, 7] | growth inhibition [1, 8] | growth inhibition ([1]; at 50.0 µM) | growth inhibition [2, 7] | growth inhibition [2, 8] | growth inhibition ([2]; at 50.0 µM) | growth inhibition [3, 7] | growth inhibition [3, 8] | growth inhibition ([3]; at 50.0 µM) | growth inhibition [4, 7] | growth inhibition [4, 8] | growth inhibition ([4]; at 50.0 µM) | growth inhibition [5, 7] | growth inhibition [5, 8] | growth inhibition ([5]; at 50.0 µM) | growth inhibition [6, 7] | growth inhibition [6, 8] | growth inhibition ([6]; at 50.0 µM)
1 | CC(C)C(O)C(C)C | 5% | 1% | 83% (active) | 0% | -3% | -2.45% | -1% | 0% | 4.95% | 4% | -1% | 17.1% | 1% | -7% | 13.7% | 4% | 2% | 49.5%
2 | N#Cc1cccc2c1Sc1ccccc1N2 | 22% | 31% | 88.6% (active) | 6% | -9% | 92.8% (active) | 1% | 6% | 89.2% (active) | -5% | -6% | 90.1% (active) | -26% | 6% | 91.3% (active) | -7% | 7% | 60.5%
3 | CCCCCCCCCCCCCCOCCS(=O)(=O)O | 18% | 83% (active) | 70.8% (active) | -9% | 69% | 52.4% | 16% | 80% (active) | 78.8% (active) | -12% | 61% | 38.4% | 6% | 85% (active) | 29.8% | 7% | 83% (active) | 79.4% (active)
4 | CCNCC(O)COc1ccc2c(c1)[n+]([O-])nc(N)[n+]2[O-] (stereo not given) | 39% | 75% (active) | 61.1% | 31% | 88% (active) | 70% (active) | 42% | 60% | 62.8% | 42% | 41% | 40.9% | 47% | 84% (active) | 63% | 50% | 91% (active) | 58.8%
5 | CCO[Si](CC)(OCC)OCC | -3% | 2% | 27.1% | -6% | -3% | 4.4% | 4% | 3% | -12.2% | 0% | 3% | 81.1% (active) | -3% | 6% | -6% | -2% | 3% | 31.8%
6 | O=S(=O)(CCCl)Cc1ccccc1 | -145% | -144% | 5.2% | -45% | -39% | -0.4% | -61% | -37% | 14% | -50% | -50% | 10.7% | -69% | -66% | 10.7% | -144% | -100% | 10.8%
7 | Nc1ncnc2c1c(-c1ccccc1)cn2-c1ccccc1 | 38% | 78% (active) | 97.8% (active) | 31% | 58% | 97.3% (active) | 71% (active) | 93% (active) | 99% (active) | 20% | 53% | 95.2% (active) | 29% | 81% (active) | 95.8% (active) | 27% | 82% (active) | 98.5% (active)
8 | CC(C)(C)C(=O)CC(=O)C(F)(F)C(F)(F)C(F)(F)F.[Ag] | 97% (active) | 98% (active) | 91.8% (active) | 99% (active) | 99% (active) | 93% (active) | 99% (active) | 99% (active) | 90% (active) | 92% (active) | 99% (active) | 89.6% (active) | 98% (active) | 98% (active) | 87.8% (active) | 98% (active) | 98% (active) | 88.4% (active)
9 | Cn1c2c(c3ccccc31)CCN(CCN1CCN(c3ccccc3)CC1)C2=O | 30% | 31% | 71.9% (active) | 21% | 29% | 43% | 28% | 37% | 79% (active) | 26% | 24% | 60.6% | 32% | 43% | 67.5% | 32% | 35% | 59.8%
10 | CC(=O)NNc1nc(C)c(C(=O)NNC(=O)C(=O)Nc2ccc(Cl)cc2Cl)s1 | 1% | 82% (active) | 54.6% | 1% | 94% (active) | 39.4% | 5% | 87% (active) | 53.2% | -4% | 85% (active) | -38.2% | 5% | 89% (active) | 45.4% | -2% | 89% (active) | 73.9% (active)
